In PubChem BioAssay:
Unmarked numbers belong to inactive results. For some assays here: Entries with a potency or affinity are not part of this list. Active and inactive are the calls of the source. Unless noted, no rule for the calls is given here.

Tests used:
[1] = antimalarial activity against Dd2 strain (AID 2302;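 active = growth inhibition above 50% at the single 2 µM test dose, taken to imply half-maximal potency below 2 µM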;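 also: 0% = DMSO untreated growth and 100% = chloroquine plus artemisinin killed control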); conditions: P. falciparum Dd2 in RBCs, LDH growth readout, 72 h; at 2 µM; stronger effect = higher value
[2] = human hepatoma cell viability loss – ATP luminescence, cytotoxicity control for P. falciparum antimalarial project, primary screen (AID 2303;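 active = inhibition above 50%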;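 also: 0% = DMSO wells and 100% = digitonin-killed cells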); conditions: HepG2 viability, 24-48 h, at 10 µM, stronger effect = higher value
[3] = molecular target: L-lactate dehydrogenase (Plasmodium falciparum (isolate CDC / Honduras)) (UniProt Q27743); assay: PfLDH activity inhibition – cell lysate, 3D7 strain, counter-screen for P. falciparum growth inhibition project (AID 2304);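 also: 0% = vehicle and 100% = reference inhibitor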; conditions: P. falciparum 3D7 crude extract, LDH APAD/NBT absorbance; at 2 µM; stronger effect = higher value
Sequence of L-lactate dehydrogenase (Plasmodium falciparum (isolate CDC / Honduras)) (Q27743 whole entry, looked up): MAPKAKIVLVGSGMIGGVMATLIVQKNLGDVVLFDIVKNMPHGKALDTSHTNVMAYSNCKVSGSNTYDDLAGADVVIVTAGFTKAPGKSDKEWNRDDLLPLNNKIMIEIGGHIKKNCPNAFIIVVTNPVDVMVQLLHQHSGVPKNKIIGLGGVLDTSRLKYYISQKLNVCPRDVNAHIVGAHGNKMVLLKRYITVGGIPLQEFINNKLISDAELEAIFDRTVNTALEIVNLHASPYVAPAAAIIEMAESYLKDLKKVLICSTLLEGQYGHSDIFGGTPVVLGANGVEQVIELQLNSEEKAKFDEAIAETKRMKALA

[4] = inhibition of 3D7 malaria parasite growth – strain 3D7 (AID 2306);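 also: 0% = DMSO wells and 100% = chloroquine plus artemisinin control wells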; conditions: P. falciparum 3D7 erythrocytic growth, LDH absorbance, 72 h; at 2 µM; stronger effect = higher value
[5] = molecular target: Calcium-dependent protein kinase 1 (Plasmodium falciparum (isolate 3D7)) (UniProt P62344); assay: PfCDPK1 kinase inhibitors, biochemical, TCAMS library (AID 1159585; cut-off not given, nearly all actives have IC50 up to about 0.98 µM;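 also: inhibitors leave more ATP so luminescence rises with inhibition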); conditions: recombinant PfCDPK1, Kinase-Glo ATP depletion luminescence
Sequence of Calcium-dependent protein kinase 1 (Plasmodium falciparum (isolate 3D7)) (P62344 whole entry, looked up): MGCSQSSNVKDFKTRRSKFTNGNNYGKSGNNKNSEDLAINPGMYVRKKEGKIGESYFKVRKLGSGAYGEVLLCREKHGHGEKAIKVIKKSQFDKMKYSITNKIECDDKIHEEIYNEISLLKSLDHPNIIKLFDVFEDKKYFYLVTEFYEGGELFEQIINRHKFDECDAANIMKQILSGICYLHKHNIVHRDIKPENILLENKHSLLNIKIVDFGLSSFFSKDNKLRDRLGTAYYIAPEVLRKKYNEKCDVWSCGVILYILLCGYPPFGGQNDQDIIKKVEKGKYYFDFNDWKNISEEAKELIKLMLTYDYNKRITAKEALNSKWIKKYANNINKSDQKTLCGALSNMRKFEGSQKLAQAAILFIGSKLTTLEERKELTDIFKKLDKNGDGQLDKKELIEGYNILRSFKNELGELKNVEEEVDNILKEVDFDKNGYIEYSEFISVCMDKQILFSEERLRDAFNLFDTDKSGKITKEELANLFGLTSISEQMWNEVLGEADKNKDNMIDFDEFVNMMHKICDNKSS

[6] = molecular target: Plasmodium falciparum protein kinase 6 (PK6, PF3D7_1337100) (UniProt Q8IDW1); assay: PfPK6 kinase inhibitors, biochemical, TCAMS library (AID 1159586); conditions: recombinant PfPK6, Kinase-Glo ATP depletion luminescence
Sequence of Plasmodium falciparum protein kinase 6 (PK6, PF3D7_1337100) (Q8IDW1 1-305): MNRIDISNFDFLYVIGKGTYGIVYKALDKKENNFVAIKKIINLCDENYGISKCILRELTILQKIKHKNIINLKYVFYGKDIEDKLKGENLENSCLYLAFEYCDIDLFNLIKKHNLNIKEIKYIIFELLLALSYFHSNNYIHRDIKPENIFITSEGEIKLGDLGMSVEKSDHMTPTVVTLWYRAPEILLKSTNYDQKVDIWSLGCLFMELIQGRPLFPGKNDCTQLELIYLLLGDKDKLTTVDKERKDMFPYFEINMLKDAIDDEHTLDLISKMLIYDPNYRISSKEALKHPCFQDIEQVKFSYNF

[7] = molecular target: Protein kinase 7 (PK7), Plasmodium falciparum 3D7 (PF3D7_0213400) (UniProt Q7YTF7); assay: inhibition of Plasmodium PK7 catalytic activity – biochemical, TCAMS antimalarial set, Kinase-Glo luminescence (AID 1159587); conditions: recombinant PfPK7, Kinase-Glo ATP depletion luminescence
Sequence of Protein kinase 7 (PK7), Plasmodium falciparum 3D7 (PF3D7_0213400) (Q7YTF7 1-343): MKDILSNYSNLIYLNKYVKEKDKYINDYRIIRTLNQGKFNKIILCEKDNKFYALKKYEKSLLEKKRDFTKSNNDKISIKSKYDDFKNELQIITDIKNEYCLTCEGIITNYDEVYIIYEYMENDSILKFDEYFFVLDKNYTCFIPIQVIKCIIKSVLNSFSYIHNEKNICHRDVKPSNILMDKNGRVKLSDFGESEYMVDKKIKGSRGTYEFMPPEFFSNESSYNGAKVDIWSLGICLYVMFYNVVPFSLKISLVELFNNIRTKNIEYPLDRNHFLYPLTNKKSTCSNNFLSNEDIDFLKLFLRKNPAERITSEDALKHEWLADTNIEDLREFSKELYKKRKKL

[8] = molecular target: Calcium-dependent protein kinase 4 (Plasmodium falciparum (isolate 3D7)) (UniProt Q8IBS5); assay: PfCDPK4 kinase inhibitors, biochemical, TCAMS library (AID 1159588; cut-off not given, nearly all actives have IC50 up to about 0.91 µM); conditions: recombinant PfCDPK4, Kinase-Glo ATP depletion luminescence
Sequence of Calcium-dependent protein kinase 4 (Plasmodium falciparum (isolate 3D7)) (Q8IBS5 whole entry, looked up): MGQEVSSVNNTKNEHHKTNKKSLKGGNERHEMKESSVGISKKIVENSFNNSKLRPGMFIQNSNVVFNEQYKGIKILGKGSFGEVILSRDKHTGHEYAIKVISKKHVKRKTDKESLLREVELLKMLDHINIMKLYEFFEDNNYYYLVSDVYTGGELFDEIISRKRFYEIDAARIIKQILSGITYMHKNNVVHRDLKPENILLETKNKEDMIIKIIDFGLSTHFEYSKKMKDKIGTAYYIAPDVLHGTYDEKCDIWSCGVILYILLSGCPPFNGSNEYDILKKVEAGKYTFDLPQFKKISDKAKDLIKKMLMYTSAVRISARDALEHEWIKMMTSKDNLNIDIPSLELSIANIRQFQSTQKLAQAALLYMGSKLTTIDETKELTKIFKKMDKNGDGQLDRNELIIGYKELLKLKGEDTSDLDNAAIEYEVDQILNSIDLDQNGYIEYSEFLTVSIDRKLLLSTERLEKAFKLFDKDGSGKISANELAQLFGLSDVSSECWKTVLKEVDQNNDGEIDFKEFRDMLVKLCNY

O=C(Nc1cccc(CN2CCCN(Cc3ccc(O)cc3)CC2)c1)c1ccc(Br)cc1
growth inhibition [1]: 54% (active) | inhibition [2]: 19% | inhibition [3]: -2% | growth inhibition [4]: 94% (active) | outcome [5]: inactive | outcome [6]: inactive | outcome [7]: inactive | outcome [8]: inactive

COc1cccc(NC(=O)N2CCOC(CCN3CCC4(CCc5ccccc54)CC3)(c3ccc(Cl)c(Cl)c3)C2)c1 (configuration not stated)
growth inhibition [1]: 72% (active) | inhibition [2]: 97% (active) | inhibition [3]: 5% | growth inhibition [4]: 94% (active) | outcome [5]: inactive | outcome [6]: inactive | outcome [7]: inactive | outcome [8]: inactive

Cc1[nH]c(C)c([N+](=O)[O-])c(=O)c1-c1ccc(Oc2ccc(OC(F)(F)F)cc2)cc1
growth inhibition [1]: 97% (active) | inhibition [2]: -2% | inhibition [3]: -2% | growth inhibition [4]: 97% (active) | outcome [5]: inactive | outcome [6]: inactive | outcome [7]: inactive | outcome [8]: inactive

FC(F)(F)c1ccc2nc(-c3ccc(-c4ccc(CNCC5CCCO5)cc4)s3)[nH]c2c1 (configuration not stated)
growth inhibition [1]: 98% (active) | inhibition [2]: 47% | inhibition [3]: -6% | growth inhibition [4]: 101% (active) | outcome [5]: inactive | outcome [6]: inactive | outcome [7]: inactive | outcome [8]: inactive
